Assay [1] has as its system Human papillomavirus type 1a protein E7 (residues 44-93). Description: small molecules binding HPV E7 44-93 – biochemical, small-molecule microarray, residues 44-93, 635 nm fluorescence, primary screen (AID 1108).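 Note: E7 fragment applied at 1 µg/mL in TBST for 1 h at 4 C; score combines spot fluorescence with its signal to noise ratio.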 The following applies: fluorescence 635 nm, higher = more signal.
The nature of assay [2]: hepatitis C replication reporter changes, two-sided – Huh7 cells, luciferase reporter, HCV replication inhibitor project, primary screen (AID 1109).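 Note: huh7 hepatoma cells harbouring a luciferase neomycin HCV replicon reporter; luciferase luminescence as measure of HCV replicon replication; test concentration not given here.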 The following applies: Huh7 HCV replicon luciferase reporter, 48 h; higher = more signal.
Assay [3] has as its target Left-right determination factor 2 (Homo sapiens) (UniProt O00292). Kind of assay: small molecules binding LEFTY2 protein – biochemical, small-molecule microarray, 635 nm fluorescence scan, primary screen (AID 1110). As to conditions: higher = more signal.
For assay [4], the target named is Calmodulin-1 (Homo sapiens) (UniProt P0DP23). Description: small molecules binding calmodulin-1 with EGTA – biochemical, small-molecule microarray, Cy5-labelled CALM1, profiling panel (AID 1111).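 Note: labelled calmodulin applied in Tris saline Tween buffer holding calcium plus EGTA and DTT.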 The following applies: Cy5-CALM1 binding fluorescence, higher = more signal.
For assay [5] the target is unchanged. Kind of assay: small molecules binding Ca-loaded calmodulin-1 – biochemical, small-molecule microarray, Cy5-labelled CALM1, plus calcium, artefact control for SMM control-protein annotation, profiling panel (AID 1112).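 Note: score merges spot fluorescence with signal to noise from triplicate slides.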 The following applies: Cy5-CALM1 binding fluorescence, higher = more signal.
Assay [6] can be described thus: probe aWnt5a binding to arrayed compounds – biochemical, biotinylated probe, 635/667 nm fluorescence, primary screen (AID 1113).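 Note: score merges 667 nm fluorescence intensity with signal-to-noise per printed feature.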 The following applies: small-molecule microarray, higher = more signal.
A short description of assay [7]: probe aShh binding to arrayed compounds – biochemical, biotinylated probe, 635/667 nm fluorescence, primary screen (AID 1114).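 Note: probe is biotin-labelled aShh protein from a stem cell growth factor screen; measures binding of labelled protein to compounds printed on the slide; score merges feature fluorescence at 667 nm with signal-to-noise.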 As to conditions: small-molecule microarray, higher = more signal.
Assay [8] is described as follows: probe aNog binding to arrayed compounds – biochemical, biotinylated probe, 635/667 nm fluorescence, primary screen (AID 1115).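 Note: probe is biotinylated aNog protein used at 0.15 µg/mL for 1 h at 4 C; z-score combines 667 nm fluorescence of each spot with its signal to noise.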 The following applies: small-molecule microarray, higher = more signal.
The target of assay [9] is Torsin-1A-interacting protein 1 (Homo sapiens) (UniProt Q5JTV8). Kind of assay: compound microarray binding of lysate hLAP1 – cell lysate, small-molecule microarray, COS7 lysate, 635/667 nm fluorescence, primary screen (AID 1116). The following applies: 635 nm fluorescence, higher = more signal.
Assay [10] deals with Alpha-bungarotoxin (Bungarus multicinctus) (UniProt P60615). Kind of assay: compounds binding labelled alpha-BTX control protein – biochemical, small-molecule microarray, Alexa647 label, 635/667 nm fluorescence, artefact control for SMM control protein annotation, profiling panel (AID 1117). The following applies: alpha-BTX-A647 binding fluorescence, higher = more signal.
A further assay deals with Albumin (Bos taurus) (UniProt P02769). Kind of assay: compounds binding labelled BSA control protein – biochemical, small-molecule microarray, Alexa647 label, 635/667 nm fluorescence, artefact control for SMM control protein annotation, profiling panel (AID 1118).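 Note: score merges 667 nm emission intensity and signal-to-noise per printed compound spot.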 The following applies: BSA-A647 binding, fluorescence 635 nm, higher = more signal.
Assay [11] can be described thus: probe aXIP binding to arrayed compounds – biochemical, NeuroSMM set, 635/667 nm fluorescence, primary screen (AID 1119).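 Note: probe is the protein aXip251-270 applied at 1 µg/mL to compound-printed slides; binding of probe to printed compounds measured as 667 nm fluorescence plus signal to noise.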 As to conditions: small-molecule microarray, higher = more signal, called active from +8 up or from −8 down.
Assay [12] in a line: probe aNOTCH3 binding on compound microarray – biochemical, small-molecule microarray, 635/667 nm fluorescence, primary screen (AID 1120).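 Note: probe is a biotin-tagged antibody raised against NOTCH3 rather than NOTCH3 protein; score merges spot fluorescence near 667 nm with spot signal to noise.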 As to conditions: higher = more signal.
Assay [13] in a line: probe aNOTCH2 binding on compound microarray – biochemical, small-molecule microarray, 635/667 nm fluorescence, primary screen (AID 1121).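 Note: score merges feature fluorescence read at 667 nm with its signal to noise.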 As to conditions: higher = more signal.
Assay [14] deals with Carbonic anhydrase 2 (Homo sapiens) (UniProt P00918). Kind of assay: compounds binding carbonic anhydrase 2 – biochemical, small-molecule microarray, Alexa647-labelled CAII, profiling panel (AID 1122). As to conditions: CAII-A647 binding fluorescence, higher = more signal.
Assay [15] can be described thus: COS7 lysate on small-molecule microarray, probe aHis, 635 nm (AID 1123).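 Note: z-score combines 667nm fluorescence intensity with signal-to-noise per printed compound spot.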 The following applies: COS7 cell lysate, fluorescence, higher = more signal.
Assay [16] can be described thus: probe aLAP1 signal on lysate-treated microarray – cell lysate, small-molecule microarray, COS7 lysate, primary screen (AID 1124).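 Note: lysate comes from COS7 cells expressing LAP1 and is applied at 0.3 µg/mL; score merges spot fluorescence near 667 nm with signal-to-noise over triplicate slides.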 The following applies: probe aLAP1, fluorescence, higher = more signal.
A further assay concerns Sam68 (KHDRBS1). Kind of assay: compounds binding KHDRBS1 protein – biochemical, small-molecule microarray, 635 nm fluorescence, primary screen (AID 1125).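 Note: score merges 667 nm channel intensity with signal to noise over triplicate slides.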 As to conditions: higher = more signal.
In assay [17] the test system is Chordin-like protein 2 (CHRDL2). Kind of assay: compounds binding chordin-like 2 – biochemical, small-molecule microarray, 635 nm fluorescence, primary screen (AID 1126).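 Note: printed compound slides probed with Chrdl2 protein at 4 µg/mL for 1 h at 4 C; score merges 667 nm emission intensity with signal to noise over three replicate slides.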 As to conditions: fluorescence 635 nm, higher = more signal.
Assay [18] concerns the target Concanavalin-A (Canavalia ensiformis) (UniProt P02866). Kind of assay: compounds binding concanavalin A lectin – biochemical, small-molecule microarray, Alexa647 label, 635 nm, artefact control for SMM control protein annotation, primary screen (AID 1127).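 Note: z combines 667 nm emission intensity with signal-to-noise across three replicate slides.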 The following applies: ConA-A647 binding fluorescence, higher = more signal.

Five molecules from PubChem BioAssay can be followed below.

Activity calls are given as the source filed them.

Albumin (Bos taurus), sequence (P02769 whole entry, looked up): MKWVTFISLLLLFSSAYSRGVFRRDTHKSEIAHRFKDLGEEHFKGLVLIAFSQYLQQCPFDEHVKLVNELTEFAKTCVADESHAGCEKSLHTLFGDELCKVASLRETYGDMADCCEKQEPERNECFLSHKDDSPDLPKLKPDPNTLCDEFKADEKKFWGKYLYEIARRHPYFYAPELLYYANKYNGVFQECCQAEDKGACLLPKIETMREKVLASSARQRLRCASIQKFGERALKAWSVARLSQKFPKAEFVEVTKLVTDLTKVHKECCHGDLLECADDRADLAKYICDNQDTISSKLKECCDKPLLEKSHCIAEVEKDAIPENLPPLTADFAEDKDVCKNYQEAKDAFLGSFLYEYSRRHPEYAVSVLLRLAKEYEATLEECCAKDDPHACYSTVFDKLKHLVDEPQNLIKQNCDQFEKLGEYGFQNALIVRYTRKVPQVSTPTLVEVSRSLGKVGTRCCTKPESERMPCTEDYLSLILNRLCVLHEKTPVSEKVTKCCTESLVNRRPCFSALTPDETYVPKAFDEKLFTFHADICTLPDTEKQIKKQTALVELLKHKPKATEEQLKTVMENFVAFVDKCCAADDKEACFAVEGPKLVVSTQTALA
Torsin-1A-interacting protein 1 (Homo sapiens), sequence (Q5JTV8 whole entry, looked up): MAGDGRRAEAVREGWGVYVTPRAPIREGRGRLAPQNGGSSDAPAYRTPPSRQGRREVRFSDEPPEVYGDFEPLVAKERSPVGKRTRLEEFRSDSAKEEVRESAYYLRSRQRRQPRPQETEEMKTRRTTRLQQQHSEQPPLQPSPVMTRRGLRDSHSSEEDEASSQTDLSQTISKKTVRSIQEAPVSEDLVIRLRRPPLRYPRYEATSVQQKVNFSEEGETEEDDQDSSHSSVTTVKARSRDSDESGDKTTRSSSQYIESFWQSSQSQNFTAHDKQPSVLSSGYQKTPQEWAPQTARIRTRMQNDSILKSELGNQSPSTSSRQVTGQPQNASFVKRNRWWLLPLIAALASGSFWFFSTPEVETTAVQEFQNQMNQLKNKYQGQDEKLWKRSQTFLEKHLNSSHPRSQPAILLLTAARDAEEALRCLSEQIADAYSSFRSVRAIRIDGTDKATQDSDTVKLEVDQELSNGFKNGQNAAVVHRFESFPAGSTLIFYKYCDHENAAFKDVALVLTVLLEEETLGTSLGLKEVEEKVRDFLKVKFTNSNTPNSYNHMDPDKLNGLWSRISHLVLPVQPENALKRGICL
Alpha-bungarotoxin (Bungarus multicinctus), sequence (P60615 whole entry, looked up): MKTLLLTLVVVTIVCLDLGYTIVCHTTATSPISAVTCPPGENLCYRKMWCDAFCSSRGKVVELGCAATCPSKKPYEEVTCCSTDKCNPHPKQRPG
Concanavalin-A (Canavalia ensiformis), sequence (P02866 whole entry, looked up): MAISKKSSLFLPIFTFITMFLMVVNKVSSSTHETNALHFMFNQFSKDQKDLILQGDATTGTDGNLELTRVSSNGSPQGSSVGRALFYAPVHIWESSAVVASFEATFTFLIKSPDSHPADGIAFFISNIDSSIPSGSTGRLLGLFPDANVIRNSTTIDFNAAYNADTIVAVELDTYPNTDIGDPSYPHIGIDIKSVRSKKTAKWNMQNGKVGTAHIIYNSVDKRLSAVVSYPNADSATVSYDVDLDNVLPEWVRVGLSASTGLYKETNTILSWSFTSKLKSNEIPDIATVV
Left-right determination factor 2 (Homo sapiens), sequence (O00292 whole entry, looked up): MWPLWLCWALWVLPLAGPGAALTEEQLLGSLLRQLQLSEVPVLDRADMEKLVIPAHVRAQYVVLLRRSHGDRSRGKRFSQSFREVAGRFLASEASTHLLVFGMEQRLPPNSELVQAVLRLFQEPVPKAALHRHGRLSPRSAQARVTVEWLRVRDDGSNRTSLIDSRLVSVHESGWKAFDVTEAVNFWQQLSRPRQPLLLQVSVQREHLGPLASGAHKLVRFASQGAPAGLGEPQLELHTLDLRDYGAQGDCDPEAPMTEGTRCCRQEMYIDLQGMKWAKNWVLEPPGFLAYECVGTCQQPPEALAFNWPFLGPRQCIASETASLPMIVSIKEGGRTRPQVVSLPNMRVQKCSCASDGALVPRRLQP

As to `COC(=O)C1=C(C)N(Cc2ccccc2)c2c(C(=O)OC)c(C(=O)OC)c(C(=O)OC)c(=O)n2[C@@H]1c1ccccc1`, the composite z-score was -0.316 in assay [1]; 0.431 in assay [3]; 1.61 in assay [4]; 0.141 in [5]; -0.0806 in assay [6]; -0.221 in [7]. The composite z-score in [8] is -0.0286; in assay [9] it was 0.812; in assay [10] it was 0.732; with Albumin (Bos taurus), 0.8; in assay [12], 0.116; in assay [13], -0.0158. The composite z-score in assay [14] is 0.0478; in [15], 0.247; in assay [16] it was 0.763; in the assay with Sam68 (KHDRBS1), 0.383; in assay [17], -0.0328; in assay [18], 0.641. Moreover, the z-score in assay [2] came out at 0.0883. Moreover, the composite Z-score in assay [11] is 0.242 (inactive).

Regarding `O=[N+]([O-])c1ccc(C[n+]2ccc3ccc(O)cc3c2)o1`, the composite z-score in assay [1] was -0.0611; in assay [3] it was -0.0338; in assay [4] it was 1.01; in assay [5], 0.287; in assay [6] it was -0.0435; in [7], 0.673. Besides, the composite z-score in assay [8] is -0.206; in [9], -0.314; in assay [10], 2.53; with Albumin (Bos taurus) it was 0.895; in assay [12] it was 0.0736; in [13], -0.0746. Moreover, the composite z-score worked out at 0.64 in [14]; 0.466 in [15]; 0.98 in [16]; 0.534 in the assay on Sam68 (KHDRBS1); 0.0197 in [17]; 1.11 in assay [18]. The z-score in assay [2] is -0.95. In addition, the composite Z-score in [11] is 0.14 (inactive).

Regarding `CCCC[C@H]1OB(O)C[C@H]2C1=C(COC)C[C@H]1C(=O)N(Cc3ccccc3)C(=O)[C@H]12`, the composite z-score in assay [1] was -0.0721; in [3], 0.313; in [4], 0.188; in assay [5] it was -0.0421; in assay [6] it was -0.0327; in [7] it was -0.0904. For the same molecule, the composite z-score in assay [8] was 0.0649; in assay [9], 0.25; in assay [10], 0.526; with Albumin (Bos taurus), 0.11; in assay [12], 0.0727; in assay [13], -0.182. The composite z-score in assay [14] is 0.606; in assay [15], 0.0082; in assay [16], 0.102; with Sam68 (KHDRBS1), 0.252; in assay [17], -0.0765; in assay [18], 0.106. For the same molecule, the z-score in [2] is 0.202. Besides, the composite Z-score in [11] is -0.328 (inactive).

In the case of `NC(=O)NCC#Cc1ccc2c(c1)[C@]1(C(=O)N2)[C@H](C(=O)N2CCCCCCC2)[C@H]2C(=O)O[C@H](c3ccccc3)[C@H](c3ccccc3)N2[C@@H]1c1ccccc1OCCO`, the composite z-score in assay [1] was determined as 1.37; in assay [3], 1.46; in assay [4], 2.99; in assay [5], 1.69; in [6], 1.31; in assay [7] it was 2.38. Also, the composite z-score in assay [8] was determined as 2.29; in assay [9], 5.01; in assay [10] it was 2.63; with Albumin (Bos taurus) it was 0.408; in assay [12], 1.43; in assay [13] it was 0.985. In addition, the composite z-score in [14] amounted to 0.953; in [15], 4.03; in assay [16], 1.26; in the assay on Sam68 (KHDRBS1) it was 1.31; in assay [17] it was 1.56; in [18], 1.11. Moreover, the z-score in [2] was -1.54. The composite Z-score in assay [11] was 4.79 (inactive).

For `CC(=O)Nc1ccc([C@H]2[C@H](C)CC[C@H]3C(=O)N4[C@@H](CC[C@@H](C)[C@@H]4c4ccc(NC(C)=O)cc4)C(=O)N32)cc1`, the composite z-score in assay [1] is 0.946; in assay [3], 0.72; in assay [4] it was 0.184; in assay [5], -0.346; in assay [6], -0.176; in [7], 0.168. For the same molecule, the composite z-score in [8] was 0.33; in assay [9], 0.424; in assay [10], 0.884; with Albumin (Bos taurus) it was 0.626; in assay [12], -0.0699; in assay [13], -0.195. The composite z-score in assay [14] came out at 0.634; in assay [15], 1.24; in [16], 0.264; in the assay on Sam68 (KHDRBS1), 1.31; in [17], 0.378; in assay [18], 1.12. Also, the z-score in assay [2] was -0.288. For the same molecule, the composite Z-score in assay [11] is -0.222 (inactive).
